Whole data set: some 39,000 sequences, median “fluorescence intensity (a.u.)” near 4,300, cut for the highest 2% near 39,000. The entries come from a sample that favours the highest values as a whole.

For the experiment, the target named is T1, OsSMF1 (Oryza sativa, UniProt Q6ZLB0 1-436).
T1 sequence: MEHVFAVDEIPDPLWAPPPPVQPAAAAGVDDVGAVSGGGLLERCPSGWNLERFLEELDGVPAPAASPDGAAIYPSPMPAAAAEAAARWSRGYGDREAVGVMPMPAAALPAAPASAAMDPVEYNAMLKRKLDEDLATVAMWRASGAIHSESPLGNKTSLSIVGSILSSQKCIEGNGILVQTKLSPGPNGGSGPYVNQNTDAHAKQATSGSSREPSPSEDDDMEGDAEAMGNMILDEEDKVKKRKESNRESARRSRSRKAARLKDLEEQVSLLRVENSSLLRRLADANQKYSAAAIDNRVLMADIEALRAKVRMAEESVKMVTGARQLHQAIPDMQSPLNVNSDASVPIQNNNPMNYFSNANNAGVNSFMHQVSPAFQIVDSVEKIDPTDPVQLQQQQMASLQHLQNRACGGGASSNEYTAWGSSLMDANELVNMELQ
The experiment in a line: protein-binding microarray (RPBM); PBS, 2% BSA, 51.3 ng/ul salmon testes DNA, 50 uM zinc acetate, 200 nM TF, 25 C, 1 h; high values mean tight binding. The following applies: protein: recombinant; tags: N-terminal polyhistidine and DsRed monomer fusion (pET32a); chain copies: 2; label: CyDye5-dUTP incorporated in the synthesized complementary strand; 3' TTTTT single-stranded linker to array surface; dsDNA, one strand shown. In short, it runs like this: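 Binding signal is defined as the fluorescence intensity of each feature in arbitrary units, read on an Axon 4000B scanner. Transcription factors with N-terminal polyhistidine and DsRed fusions came from E. coli BL21-CodonPlus and were purified on Ni–NTA. They were incubated at 200 nM for 1 h at 25 °C on a custom Agilent array that had been made double-stranded with Cy5-dUTP, with 50 µM zinc acetate present, and the array was washed.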
As for “TGGATAAGGATGTGTGAGACGTGTGATCTTTACTTGTTGGCGGAGTCACCTAGTGCAG”, the binding signal is 3980 fluorescence intensity (a.u.). Take “GCTGCTCTCTCTCTCTCTCTCTCCCATCTCGTCCTCGCTTCGGAGTCACCTAGTGCAG”: the binding signal was 19400 fluorescence intensity (a.u.).

Consider “TGGACCTGAACCGAACCACTAAGTAGTAGTACGTGTGAGGCGGAGTCACCTAGTGCAG”, for which the binding signal is 41100 fluorescence intensity (a.u.). For “GTGCATAAATTTATTAAAATAGAAAATTAATGCAGTGCCACGGAGTCACCTAGTGCAG” the value was 4660 fluorescence intensity (a.u.); for “AAGCTAGCGGTCACCCAGTCAGCTCACCCCGAGACGCACCCGGAGTCACCTAGTGCAG”, 4400 fluorescence intensity (a.u.); for “GATCCCGGGCCCGGCCCACTGGCCCAGTCAACTAATCCTCCGGAGTCACCTAGTGCAG”, 53100 fluorescence intensity (a.u.). “CTGCTGCCGTCGCAGAAGGTGCTGACATGGCCAGGGGTGGCGGAGTCACCTAGTGCAG”: the binding signal is 45300 fluorescence intensity (a.u.). As for “GCCGGCGTCGCCGTCGGGGATGCACCTCGGCGCGTCCGTCCGGAGTCACCTAGTGCAG”, the binding signal was 3550 fluorescence intensity (a.u.). For the sequence “GCCGCCGCCGCCGCCGCCGCCGCTGTGTGTACGACTACGACGGAGTCACCTAGTGCAG”, the binding signal is 3250 fluorescence intensity (a.u.). The same measure for “CATTCTTAATGTAAAATATGAATGTAAATGAAATGTATGCCGGAGTCACCTAGTGCAG”: 3840 fluorescence intensity (a.u.). Turning to “TCTGGTCTTTCCGCGTGTCGACGACCACGGTGGCGGTGCACGGAGTCACCTAGTGCAG”, the binding signal is 3540 fluorescence intensity (a.u.). For “TTATTGCAAAATAGAAGGATGACGCCACGACGGCCGCTGCCGGAGTCACCTAGTGCAG” the value was 3330 fluorescence intensity (a.u.); for “TGAATGCACGTACTGGTGATGAATCTCTGATGGATGGAAGCGGAGTCACCTAGTGCAG”, 3210 fluorescence intensity (a.u.). With “TTATAACACAAAACACATATGAAGCGCACTCTACCACGCACGGAGTCACCTAGTGCAG”, the binding signal was 32200 fluorescence intensity (a.u.).

Consider “ACAGACTTGTTTAAGTTACAAGACGATACTATAAGAATTTCGGAGTCACCTAGTGCAG”, for which the binding signal was 41100 fluorescence intensity (a.u.). For “ACTATTTCTCCAGATAGTAGTAGTAACTCTTACGTCATGGCGGAGTCACCTAGTGCAG” the value was 4910 fluorescence intensity (a.u.); for “ATATTCGTCTCTATCGCTTAAGGCGGTTAGTTGCGTGTCACGGAGTCACCTAGTGCAG”, 3930 fluorescence intensity (a.u.). For “CGTCGTCGCCGCCGCCGCCCTCTGCGTCGACGCTGCGGCACGGAGTCACCTAGTGCAG” the value was 3220 fluorescence intensity (a.u.). For “TTGCTGCAAATGACGTCGACATGTGCGTGGCATACCATGGCGGAGTCACCTAGTGCAG” the value was 15000 fluorescence intensity (a.u.). Turning to “ATTTTCGTGTGCAGTATATGTGTTCCCAACCCTGAGAGCCCGGAGTCACCTAGTGCAG”, the binding signal was 3620 fluorescence intensity (a.u.). In the case of “CTGCACCTGCTTGATCTCTTCTATGTCACTGTTCCTCTGACGGAGTCACCTAGTGCAG”, the binding signal was 3220 fluorescence intensity (a.u.). Turning to “GTTTTGACCCGGTTTTGGTCTACGTGGCGCTGAGTCAGCGCGGAGTCACCTAGTGCAG”, the binding signal is 29900 fluorescence intensity (a.u.). For the sequence “GATCAACCTTATTTCTGCAAGCAAATCAAAGAAACAAGCACGGAGTCACCTAGTGCAG”, the binding signal was 41700 fluorescence intensity (a.u.). Turning to “GATAATTAAGCTGATAGCGAGACATAACAAGCTCTGTTCTCGGAGTCACCTAGTGCAG”, the binding signal was 49600 fluorescence intensity (a.u.). For the sequence “CGACTCAAAGATAAATGATATGTCATCGGCACCTAGCCGACGGAGTCACCTAGTGCAG”, the binding signal is 4200 fluorescence intensity (a.u.). For the sequence “GACGGCGCGGTCGACCCGCCGTCTGCCACGTCAGCTTGCCCGGAGTCACCTAGTGCAG”, the binding signal was 27400 fluorescence intensity (a.u.). For “TCTCTTTCTTTATTTCTTTAAAATATATTTATAGTTGTCTCGGAGTCACCTAGTGCAG” the value was 3490 fluorescence intensity (a.u.); for “ACGCCGCTAGTTCTTTTCTCCAGAGCAATCTGGTCAGTTCCGGAGTCACCTAGTGCAG”, 59900 fluorescence intensity (a.u.); for “CGAAGCGGTTCAGGAAGATGGAGCGGCACGTGGCTGCGACCGGAGTCACCTAGTGCAG”, 5240 fluorescence intensity (a.u.). For the sequence “TACGGAACCTGTAATTTGTTTTGTTATTAGTCTACATTTACGGAGTCACCTAGTGCAG”, the binding signal was 45800 fluorescence intensity (a.u.). Turning to “GTTATATCTCACGTGTCAAAATTCCTATGATTTTCAGTAACGGAGTCACCTAGTGCAG”, the binding signal was 4700 fluorescence intensity (a.u.). For “GTCTGGAGAGCCAGAGGAGAGGAGTAGCGGACGCGGTGCCCGGAGTCACCTAGTGCAG” the value was 26700 fluorescence intensity (a.u.); for “TGGCCATCGCCTACGGTGAGCAGTCATCGTCGTCCATCCGCGGAGTCACCTAGTGCAG”, 4090 fluorescence intensity (a.u.). The same measure for “TCCTTCTATATGTTTGCACTTACGTGGGCCGTATTTATGCCGGAGTCACCTAGTGCAG”: 9040 fluorescence intensity (a.u.). For “CCACACACTTATGAACACGAGTACAGCCGATGCCCTATAACGGAGTCACCTAGTGCAG” the value was 3390 fluorescence intensity (a.u.); for “ACGGACGGGCGTCGGCGCGGGCGATGACGGACTGACGACGCGGAGTCACCTAGTGCAG”, 3490 fluorescence intensity (a.u.); for “TAAACTCTTTCTGTGAGTCAGCACAATAGCCCATCGTGCCCGGAGTCACCTAGTGCAG”, 18700 fluorescence intensity (a.u.). For the sequence “TTTAATTGTTCTGCGATTACGGTAGAAATAGATCGGGCTTCGGAGTCACCTAGTGCAG”, the binding signal is 3210 fluorescence intensity (a.u.).

For the sequence “CCACCATGGATCCGACGTGGCACAACCACATTGGTCCCTCCGGAGTCACCTAGTGCAG”, the binding signal was 17700 fluorescence intensity (a.u.).

Turning to “GGCGAAGAATGCAGACATGACACGGACCCATCGACGCGGGCGGAGTCACCTAGTGCAG”, the binding signal is 3340 fluorescence intensity (a.u.). In the case of “TAGTAGATAGCTTTGCTCTCTCTCTTCATTTAATATATTCCGGAGTCACCTAGTGCAG”, the binding signal is 4540 fluorescence intensity (a.u.). Consider “CGTACAACGGGTGTGTGTTTGGAGCCTGTAGCATGTGGTGCGGAGTCACCTAGTGCAG”, for which the binding signal is 4250 fluorescence intensity (a.u.). For “GTTACGACAAGTGCCACAAACCAGCAGAAGCAAAGGTAGACGGAGTCACCTAGTGCAG” the value was 47900 fluorescence intensity (a.u.). Regarding “GTACAGCAGGAATCGCTGCTGGCGTCGCTTCGTCGGTTGTCGGAGTCACCTAGTGCAG”, the binding signal was 65100 fluorescence intensity (a.u.).

As for “CTGCCCAACAAAGTCCAGAAACTTCACGACATTCAATTGCCGGAGTCACCTAGTGCAG”, the binding signal is 22600 fluorescence intensity (a.u.). For “AGCTCACCGCATTGTAAAGGCCCTTACTAATCTTAGCAAGCGGAGTCACCTAGTGCAG” the value was 40300 fluorescence intensity (a.u.); for “GGGCACTCGAACCATCTAGTGCAGACGTGGTAACTGGCGCCGGAGTCACCTAGTGCAG”, 5510 fluorescence intensity (a.u.). The same measure for “TGCCGCCGCCGTCGTCACCGTCGCCGCCTCCGTGCTCATGCGGAGTCACCTAGTGCAG”: 6030 fluorescence intensity (a.u.). Turning to “CTCCTGCCCACCAATCTTGCGGCGGAAAACAAGGCGTGATCGGAGTCACCTAGTGCAG”, the binding signal was 4000 fluorescence intensity (a.u.). In the case of “CGTACGGCACCGAGTTATCGCCGCCAGGTCAGTTGGTTTACGGAGTCACCTAGTGCAG”, the binding signal is 3690 fluorescence intensity (a.u.). For “GCCGCTGCACCGCCCCAGCCTCCTCCTCCCCACCGATGCCCGGAGTCACCTAGTGCAG”, the binding signal was 3150 fluorescence intensity (a.u.). For “TTTAACTATGAGAATATATAGTACGTGTTGAGACATGAAACGGAGTCACCTAGTGCAG” the value was 27800 fluorescence intensity (a.u.). Turning to “TGCCAATGTTCCAATTGGTGTTGTCATCTTTGGGTTACCACGGAGTCACCTAGTGCAG”, the binding signal is 14100 fluorescence intensity (a.u.). The same measure for “CTCATGTTGTTTGACGGTTTGACTCTCCTAGTTTATCATCCGGAGTCACCTAGTGCAG”: 3370 fluorescence intensity (a.u.).
